“And” between values parts separate entries of the source, which are not always exact repeats. Equal values may be shown once. Compounds without any hit were thinned out: in the full panel of roughly 79,000, 15% have a hit. No stated cut-off is given here; in the data, active means growth inhibition above about 70%; inactive means the rest.
Legend:
[1] = NCI Yeast Anticancer Drug Screen. Data for the rad50 strain (AID 155);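 further: 0% = growth of vehicle-only cultures of the same strain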; conditions: S. cerevisiae rad50 strain growth inhibition, active compounds read high; at 50.0 µM unless noted
Procedure, shortened: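 Vehicle-treated cultures provide the reference for the growth inhibition reported for compound-exposed, repair-deficient yeast.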

[2] = NCI Yeast Anticancer Drug Screen. Data for the mec2-1 strain (AID 157); conditions: S. cerevisiae mec2-1 strain, active compounds read high; at 50.0 µM unless noted
Procedure, shortened: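 Mutant yeast (mec2-1) grown with compound; growth inhibition relative to vehicle control reported.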

[3] = NCI Yeast Anticancer Drug Screen. Data for the sgs1 mgt1 strain (AID 161);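 further: 0% = growth of cultures given vehicle only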; conditions: S. cerevisiae sgs1 mgt1 strain, active compounds read high; at 50.0 µM unless noted
Procedure, shortened: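 Percent growth inhibition was derived by comparing compound-exposed mutant yeast with vehicle-exposed cultures. The strain carries alterations in DNA damage repair.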

[4] = NCI Yeast Anticancer Drug Screen. Data for the cln2 rad14 strain (AID 165);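 further: 0% = growth equal to vehicle treated cultures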; conditions: S. cerevisiae cln2 rad14 strain, active compounds read high; at 50.0 µM unless noted
Procedure, shortened: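 Readout is yeast growth inhibition versus vehicle-treated controls, using a strain with cln2 and rad14 alterations exposed to compound.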

[5] = NCI Yeast Anticancer Drug Screen. Data for the bub3 strain (AID 167); conditions: S. cerevisiae bub3 mutant strain, active compounds read high; at 50.0 µM unless noted
Procedure, shortened: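 Mutant yeast screening strain plus compound; vehicle-treated cultures serve as the 0% inhibition reference.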

[6] = NCI Yeast Anticancer Drug Screen. Data for the mlh1 rad18 strain (AID 175); conditions: S. cerevisiae mlh1 rad18 strain growth inhibition, active compounds read high; at 50.0 µM unless noted
Procedure, shortened: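 Genetically defined yeast (DNA repair-deficient) exposed to compounds; growth inhibition determined relative to vehicle.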

Measured: growth inhibition

COC(=O)c1c(C)nc(C)c(N=O)c1-c1ccccc1C(F)(F)F
inactive: [1] 6.4% | [2] 5.5% | [3] 7.45% | [4] 20.1% | [5] 12.4% | [6] -44.6%

CCCCCCCCCCCCCCCCC(C(=O)O)C(O)(CC(=O)O)C(=O)O (stereo unspecified)
inactive: [1] 2.8% and 41.7% | [2] -14.7% and 16.6% | [3] 14.5% and 43.4% | [4] -10.7% and 16.6% | [5] -7.9% and 33.4% | [6] 7.25% and 31.6%

NC1=CN(CCCO)C2=N/C(=C\c3ccccc3)C(=O)N12
inactive: [1] 14.2% | [2] -3.65% | [3] 26.4% | [4] 8.9% | [5] -3.3% | [6] 12.7%

C=C(C)C(=O)Oc1ccccc1/C=C/C(=O)CCCCCC
inactive: [1] -8.45% | [2] -14.1% | [3] -20.4% | [4] -9.1% | [5] -11% | [6] 4.4%

COc1ccc(-c2oc(=O)cc(-c3ccccc3)c2-c2ccccc2)cc1
inactive: [1] 22.6% | [2] -11.6% | [3] 16.2% | [4] 4.2% | [5] -3.55% | [6] 14.7%

CC(=O)Nc1snc(C)c1[N+](=O)[O-]
inactive: [1] -4.55% | [2] -0.1% | [3] 6.75% | [4] -8.2% | [5] -2.9% | [6] 0.55%

C=C1c2nc3ccccc3n2C=C(c2ccc(C)cc2)N1c1ccc(C)cc1
inactive: [1] 24.6% | [2] 18% | [3] 16.2% | [4] 25% | [5] 11.2% | [6] 29.8%

CC1(C)COC(=S)N1
inactive: [1] -3% and -28.6% | [2] 6.85% and -21.8% | [3] 0.5% and -14.8% | [4] 11.4% and -25.3% | [5] 9.55% and -26.9% | [6] 19.1% and -27.2%

OCCN1CCN=C1Cc1ccccc1
inactive: [1] 4.75% | [2] 11.9% | [3] 8.05% | [4] 14.2% | [5] -2.1% | [6] 29.4%

OC1c2ccccc2C2c3ccccc3C1C2Cl (stereo unspecified)
inactive: [1] 43.8% | [2] 5.9% | [3] 25.8% | [4] 35.3% | [5] -5.7% | [6] 39.8%

COC(=O)N/N=C(/CCC(=O)Nc1ccc(C)c(C)c1)CC(=O)C(C)(C)C
inactive: [1] -10.8% | [2] -12.1% | [3] 8.45% | [4] 2% | [5] 19.1% | [6] -1.9%

O=C(NCc1ccccc1)C(=O)NCc1ccccc1
inactive: [1] 4.35% | [2] -1.85% | [3] -7.25% | [4] 3.5% | [5] -6.9% | [6] 5%

Cc1c(C(=O)C/C(=N/NC(=O)C[n+]2ccccc2)C(=O)Nc2ccccc2)[n+](=O)c2ccccc2n1O
inactive: [1] -37.5% | [2] 0.2% | [3] -40.7% | [4] -0.7% | [5] -15.2% | [6] -31.4%

CC(C)N(C(=O)c1ccccc1O)C(C)C
inactive: [1] 2.95% | [2] -7.65% | [3] 6.55% | [4] -7.7% | [5] -4.4% | [6] 2%

CCC1(C=O)C(=O)NC(=O)N1C (stereo unspecified)
inactive: [1] 3.4% | [2] 1.05% | [3] 2% | [4] 6.25% | [5] 1.7% | [6] 6.45%

C/C(=N\NS(=O)(=O)c1c(C)cc(C)cc1C)c1ccc[n+]([O-])n1
inactive: [1] 3.95% | [2] 0.2% | [3] -8.4% | [4] 15.1% | [5] -12.8% | [6] -6.7%

CC(=O)CCCCC(=O)Nc1ccc(CC(NC(=O)OC(C)(C)C)C(=O)NCC(=O)OCc2ccccc2)cc1 (stereo unspecified)
inactive: [1] -38.5% | [2] -4.5% | [3] -1.6% | [4] 8.85% | [5] 10% | [6] -12.1%

COc1ccc(/C(C)=C\C(=O)O)cc1
inactive: [1] -1.95% | [2] -3.2% | [3] -9.55% | [4] -43.2% | [5] -40% | [6] 7.15%

Cc1cc2ccccc2cn1
inactive: [1] 1% and 29.1% | [2] -23.1% and 16.6% | [3] 5.55% and 19.2% | [4] -30.6% and -34.1% | [5] 5.95% and 10.8% | [6] 4.75% and 24.6%

CC1CCCN(CCC(=O)c2ccc(O)cc2)C1 (stereo unspecified)
inactive: [1] 38.2% | [2] 22.5% | [3] 26.3% | [4] 21.2% | [5] 7.35% | [6] 32.4%

COc1ccc(/C=C/C(=O)c2sc(Nc3ccc([N+](=O)[O-])cc3)nc2C)cc1
inactive: [1] 39.2% | [2] 7.45% | [3] 5.35% | [4] 36.8% | [5] 27.5% | [6] 46.4%

CC(CC(O)C(=O)O)CC(C)(C)C (stereo unspecified)
inactive: [1] -5.95% | [2] 8.7% | [3] -7.15% | [4] -7.3% | [5] 22.3% | [6] 2.6%

CC(=O)OCC1OC(OC(C)=O)C(NC(=O)c2ccccc2)C(OC(C)=O)C1OC(C)=O (stereo unspecified)
inactive: [1] -2.1% | [2] -3.45% | [3] -3.5% | [4] -20.6% | [5] 17.4% | [6] -1.5%

Cc1nc(Nc2ccc(Cl)cc2)c2cnn(-c3ccc(Cl)cc3)c2n1
inactive: [1] -1.9% | [2] -2.25% | [3] -7.95% | [4] -41% | [5] -2.3% | [6] -5.05%

COc1cc2c(cc1OC)C(=O)c1nccc3ccc(OC)c(c13)O2
inactive: [1] -0.35% | [2] 17.1% | [3] 23.3% | [4] 4.75% | [5] 16.6% | [6] 16.6%

CNC(=S)NCOCCOC(C)=O
inactive: [1] 6.75% | [2] 22.1% | [3] 15.2% | [4] -26.9% | [5] 0.75% | [6] 3.45%

COc1cc(C2c3cc4c(cc3OC(N3CCOCC3)C2C)OCO4)cc(OC)c1O (stereo unspecified)
inactive: [1] -17.1% | [2] -25.8% | [3] -23.3% | [4] -12.5% | [5] -8.95% | [6] -8%

O=C(CCCl)Nc1ccc(C(=O)CCc2cccc(NC(=O)CCCl)c2)cc1
inactive: [1] 28.9% | [2] 2.65% | [3] 7.75% | [4] 22.5% | [5] -0.65% | [6] 6.3%

C=C1C(=O)O[C@@H]2O[C@@]3(C)CC[C@H]4[C@H](C)CC[C@@H]1[C@@]24O3
inactive: [1] 26.6% | [2] 26.9% | [3] 52.1% | [4] 22% | [5] 12.2% | [6] 40.5%

O=C1c2cc(F)ccc2-c2c(F)ccc(F)c21
inactive: [1] 38.1% | [2] 8.7% | [3] 27.7% | [4] 11.1% | [5] 23.6% | [6] 23.5%

COc1ccc(-c2cccc(C(=O)O)c2C(=O)O)cc1OC
inactive: [1] 6.1% | [2] 20.8% | [3] 0.4% | [4] -17.2% | [5] -7.4% | [6] -10.1%

O=C(CC(=O)C(F)(F)F)c1ccccc1.O=C(CC(=O)C(F)(F)F)c1ccccc1.[Mn]
inactive: [1] -1.85% | [2] -0.35% | [3] 19.2% | [4] -13.7% | [5] 3.6% | [6] 18.5%

O=C(NC(Cc1ccc(I)cc1)C(=O)O)c1ccc(Br)cc1 (stereo unspecified)
inactive: [1] -4.3% | [2] -5.65% | [3] 2.8% | [4] 12.1% | [5] -9.4% | [6] -0.9%

CC1CCC(c2cc(-c3ccccc3)n(-c3ccccc3)n2)CC1 (stereo unspecified)
inactive: [1] -6.25% | [2] 6.05% | [3] -2.35% | [4] -26.4% | [5] -17.4% | [6] -6.15%

Nc1ccc(C(=O)O)cc1N
inactive: [1] 17.5% | [2] 46.6% | [3] 15.4% | [4] 15.3% | [5] 1.45% | [6] 45.5%

CN(C)c1ccc(C2NC(=S)NC3=C2CCCC3)cc1 (stereo unspecified)
inactive: [1] -15.1% | [2] -15.6% | [3] 5% | [4] -20.6% | [5] 22.8% | [6] 14.6%

CC(=O)Oc1ccccc1C(=O)N(N)CCSc1ccc(Cl)cc1
inactive: [1] -0.45% | [2] 1.15% | [3] 11.2% | [4] -32.2% | [5] -12.5% | [6] -1%

COc1cc2c(c3oc4c(O)cccc4c(=O)c13)CC(C(C)(O)CO)O2 (stereo unspecified)
inactive: [1] 24.2% | [2] -11.6% | [3] -23.4% | [4] -9.25% | [5] -42.8% | [6] -33.6%

C=CCS(=O)(=O)CC=C
inactive: [1] 23.9% | [2] -12.5% | [3] -7.3% | [4] 3% | [5] -15.6% | [6] 17.9%

CCNC(=O)c1ccccc1N=NN(C)C
inactive: [1] -1.15% | [2] 25.4% | [3] -0.65% | [4] 5.65% | [5] 5% | [6] 21.9%

CCOC(=O)C(C#N)(CC(=O)OC)C(c1cccc2ccccc12)c1cccc2ccccc12 (stereo unspecified)
inactive: [1] 10.9% | [2] -12.7% | [3] 12.7% | [4] 21% | [5] -7.15% | [6] 13.8%

Source: PubChem BioAssay (NCI)
